The values that follow come from PubChem BioAssay (NCI).

The panel holds about 83,000 compounds, 20% with a hit somewhere; the sample as a whole holds those more often.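 Step 1: grow cells in 96-well plates. Step 2: add test compound at a single concentration. Step 3: incubate 48 h. Step 4: record percent growth.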 Unmarked numbers belong to inactive results. Activity calls are given as the source filed them. The calls were made as follows: active = growth percent below 10; inactive = the rest.

In the test the test system is MDA-MB-468 breast. The test is described as follows: NCI-60 one-dose screen, 48 h (100 = growth as untreated, 0 = no growth, -100 = all killed). The settings on record: 10 µM unless noted.
Consider `C[C@]12CC[C@H]3[C@@H](C[C@@H]4SC(Nc5cccc(F)c5)=N[C@@]45CC(=O)CC[C@]35C)[C@@H]1CCC2=O`, for which the growth was -2.99% (active).
Next, `CC(=O)O[C@H]1C(=O)[C@@]2(C)[C@H]([C@H](OC(=O)c3ccccc3)[C@]3(O)C[C@H](OC(=O)[C@H](OC(=O)OC[C@@H]4COC(C)(C)O4)[C@@H](NC(=O)c4ccccc4)c4ccccc4)C(C)=C1C3(C)C)[C@]1(OC(C)=O)CO[C@@H]1C[C@@H]2O`: -7.94% (active); `O=C(O)CC(Br)C(=O)CBr` (stereo not given): 105%; `COC(=O)C1OC(Oc2ccc(N(CCCl)CCCl)cc2)C(OC(C)=O)C(OC(C)=O)C1OC(C)=O` (stereo not given): 28.3%.
For `C/C=C\C(=O)O[C@@H]1CC2O[C@@H]3C=C(C)C(=O)C[C@]3(C)[C@]1(C)[C@]21CO1`, the growth was -29.7% (active).
Next, `C[CH2][Pb]([CH2]C)([CH2]C)[O]C(=O)c1ccc(N)cc1`: -11.9% (active); `COC(=O)[C@@H](C)C[C@H](Cc1ccccc1)NC(=O)c1nc([C@@H](C[C@H](C(C)C)N(C)C(=O)[C@@H](NC(=O)[C@H]2CCCCN2C)C(C)C)OC(C)=O)sc1C`: 53.2%.
The value for `CC(C)[C@@H]1NC(=O)[C@]2(C)CSC(=N2)c2csc(n2)CNC(=O)C[C@@H](/C=C/CCS)OC1=O` was 30%; that for `CN1C(=O)NC(=O)C(N=Nc2ccc(Cl)cc2)C1=O` (stereo not given) was 90.4%.
The value for `CCCC1CCCCC12C(=O)NC(=O)NC2=O` (stereo not given) was 113%.
`Nc1c(Br)cc2c3c(cccc13)-c1ccccc1-2`: the growth is 3.54% (active).
Next, `O=C/C=C/c1ccco1`: 106%.
Next, `COc1cc(/C=C\c2cc(OC)c(OC)c(OC)c2)cc(N/C=C\C(=O)c2ccc(OC(F)(F)F)cc2)c1OC`: 27.2%.
Regarding `Cc1ccc2c(C(C[N+](=O)[O-])c3cccs3)c(-c3ccccc3)[nH]c2c1` (stereo not given), the growth is -5.47% (active).
Next, `CC(=O)O[C@H]1CCC2(C)C(=CCC3C2CCC2(C)/C(=N/OC(=O)c4ccc(N(CCCl)CCCl)cc4)CCC32)C1` (stereo not given in full): 79.9%.
The value for `O=C1NC(=O)C(CN2C(=O)C3(c4ccccc42)[C@H](Cl)C(=O)N3c2ccccc2)C(=O)N1` (stereo not given in full) was -23.1% (active).
The value for `C[C@]12CC[C@H](O)C[C@@H]1CC[C@@H]1[C@@H]2CC[C@]2(C)OC(=O)CC[C@@H]12` was 106%; that for `CSc1cc(/C=C(\C)[C@@H]2C[C@@H]3O[C@]3(C)CCC[C@H](C)[C@H](O)[C@@H](C)C(=O)C(C)(C)[C@@H](O)CC(=O)O2)n(CCNC(=O)OC(C)(C)C)n1` was 66%.
`N#CC(N)c1ccccc1` (stereo not given): the growth is 98.9%.
Next, `CCc1ccccc1[C@@H]1C[C@]2(C)CCO[C@@H]2OO1`: 102%; `COc1cc(/C=C/[N+](=O)[O-])c([N+](=O)[O-])cc1OC`: -71.2% (active).
The value for `CC(=O)O[C@H](C[C@H](C(C)C)N(C)C(=O)[C@@H](NC(=O)[C@H]1CCCCN1C)C(C)C)c1nc(C(=O)N[C@@H](Cc2ccccc2)C[C@H](C)C(=O)O)c(C)s1` was 11.4%.
As for `C[C@]12CC[C@@H]3c4ccc(Oc5nc(N6CC6)nc(N6CC6)n5)cc4CC[C@H]3[C@@H]1CCC2=O`, the growth is 30.4%.
The value for `CCC1CN1CCCCN1CC1CC` (stereo not given) was 101%.
As for `CC/C(=C(\c1ccc(OCCN2CCOCC2)cc1)c1ccc(OC(=O)Cc2ccccc2)cc1)c1ccc(Cl)cc1`, the growth is 104%.
Next, `CCOC(=O)CCN(C)C1=Nc2ccc(Cl)cc2C(c2ccccc2)=[N+]([O-])C1`: 93.7%.
The value for `CNCc1cccnc1` was 110%; that for `CC1=C(C)C(=O)O[C@@H]([C@](C)(O)[C@]2(O)CC[C@@]3(O)[C@@H]4C[C@H]5O[C@]56CC=CC(=O)[C@]6(C)[C@H]4CC[C@]23C)C1` was -26.3% (active).
The value for `CCN(CCO)C(Cc1ccccc1)c1ccccc1` (stereo not given) was 96%.
Regarding `c1cnc2[nH]cc(-c3csc(-c4cn(CCCCN5CCOCC5)c5ccccc45)n3)c2c1`, the growth was 35.1%.
Next, `Nc1cccc(CC(=O)Nc2ccc(S(=O)(=O)F)cc2)c1`: 90.2%.
`C=CCC1(CC)C(=O)NC(=S)NC1=O`: the growth was 97.4%.
The value for `CC(C)(C)C(=O)OCOP(=O)(OCOC(=O)C(C)(C)C)C1CCCN(O)C1=O` (stereo not given) was -8.03% (active); that for `OB([O][Hg][c]1ccccc1)[O][Hg][c]1ccccc1` was -71.2% (active).
The value for `C[C@]12CC[C@H](OC3OC(O)C(O)C(O)C3O)C=C1CCC1C2CC[C@]2(C)[C@@H](c3ccc(=O)oc3)CC[C@]12O` (stereo not given in full) was -63.8% (active).
Consider `Cc1ccc(Nc2nc3c(s2)C2=CC[C@@H]4[C@H](CC[C@]5(C)C(=O)CC[C@@H]45)[C@@]2(C)CC3)cc1`, for which the growth is 32.3%.
Consider `O=C1NC(=O)C(=Cc2cn(C(=O)c3ccccc3)c3ccccc23)C(=O)N1`, for which the growth is 101%.
Next, `Clc1ccc(CSC(Cn2ccnc2)c2ccc(Cl)cc2Cl)cc1` (stereo not given): -2.39% (active); `COC(=O)C1=CO[C@@H](C)[C@@H]2CN3CCc4c([nH]c5cc(OC)ccc45)[C@@H]3C[C@H]12`: 107%.
Consider `Oc1cc(Cl)ccc1Oc1ccc(Cl)cc1Cl`, for which the growth is 7% (active).
